Measurements reported in PubChem BioAssay (EPA / NIEHS).
The source made the active and inactive calls. How the source made its calls: active means hit-call score of the fitted dose curve at least 0.9, where 1 is the maximum; inactive means score below 0.9.

Read-out: ABC Transporter (ABCC3), ABCC3 (gene 8714)
Test: LTEA_HepaRG_ABCC3: Life Technologies and Expression Analysis (LTEA) Assay for ABC Transporter (ABCC3) using HepaRG (AID 2283462)
Details: mRNA level, 48 h; actives raise or lower the signal
Description: LTEA_HepaRG is a cell based, multiplexed-readout assay that uses HepaRG, a human liver cell line, with measurements taken at 48 hours after chemical dosing on a 96-well plate.LTEA_HepaRG_ABCC3 is one of 102 assay component(s) measured in the LTEA HepaRG cell culture assay. It is a marker of NR mediated transport.Data from the assay component LTEA_HepaRG_ABCC3 was analyzed into 1 endpoint. This assay endpoint, LTEA_HepaRG_ABCC3, was analyzed with bidirectional fitting relative to DMSO as the negative control and baseline of activity. Using a type of inducible reporter, measures of mRNA induction for gain or loss-of-signal activity can be used to understand regulation of transcription factor activity. To generalize the intended target to other relatable targets, this assay endpoint is annotated to the transporter intended target family, where the subfamily is ABC transporter.
A total of 1060 chemcials from the ToxCast library were tested in eight-point concentration-response experiments. Cell culture and cytotoxicity assays were conducted at Thermo Fisher Scientific's Custom Services facility (Madison, WI). A single lot of human HepaRG cells (Thermo Fisher Scientific, Frederick, MD) was used for the cell culture experiments. 96-well format collagen type I coated plates of human HepaRG cells were prepared using established methods. Briefly, cryopreserved HepaRG cells were thawed, plated at a density of approximately 100,000 cells/well in HepaRG Thaw, Plate, and General Purpose media (HPRG770, Thermo Fisher Scientific), and incubated for 48 hours. 0.5% DMSO was selected as vehicle control to balance the requisite need of DMSO in HepaRG cultures to maintain differentiation (for example, baseline metabolism, proportions of hepatocytes vs. cholangiocytes), while enabling further hepatic receptor pathway activation (for example, PXR and CAR) in response to chemical exposure. 48 hours after plating, the culture medium was replaced with HepaRG Serum-Free Incudtion Media. Cells were exposed to each test chemical in duplicate and maintained in CO2 incubators for another 48 hours. Chemical plates were thawed to room temperature and 200x concentrations of treatment groups were prepared. 8-point conentration-reponse curves were made with the highest exposure at 100 uM, followed by half-log dilutions, all in 0.5% DMSO. Each test plate contained variouse controls, induction positive controls (1mM phenobarbital), cytotoxicity positive controls ([…] aflatoxin B1), vehicle controls (0.5% DMSO), and total lysis controls (0.5% DMSO). Cell morphology images were taken using an Essen IncuCyte FLR automated microscope, with six 96-well plates imaged in about 24 minutes. Images were captured and exported and JPEG files. Spent culture media was transfered to black-well plates for the LDH assay, and remaining media was sorted at -80 C for later use. Cells were treated with RLT buffer and frozen until shipped for gene expression analysis. Total RNA was isolated from the cell suspension in 75 uL of Buffer RLT (Qiagen, Germantown, MD 20874) by Quintiles/Expression Analysis (Durham, NC) using a custom isolation procedure. Total RNA from each plate well was transferred to a preamplification plate. Fluidigm's 96.96 Dynamic ArrayTM (Fluidigm, Amsterdam, the Netherlands) technology was used for gene expression analyses by quantitative reverse transcription polymerase chain reaction (qRT-PCR, performed by Quintiles/Expression Analysis, Durham, NC)89. Standard TaqManTM Assays (Applied Biosystems/ThermoFisher Scientific, Foster City, CA) were used to assess the expression of 93 genes selected based on their selectivity and sensitivity to important hepatic receptors known to be modulated by environmental chemicals; importance in human hepatocyte functionality; and hepatotoxicity. […]

outcome, inactive:
O=C(c1ccccc1)c1ccccc1
CCCCCCCCCCCCOS(=O)(=O)O
O=C1NS(=O)(=O)c2ccccc21
CN(C)CCOC(c1ccccc1)c1ccccc1
CCCCC(CC)C(=O)O (stereo unspecified)
OCC(CO)(CBr)CBr
CC(=O)Nc1ccc(O)cc1
CN(Cc1cnc2nc(N)nc(N)c2n1)c1ccc(C(=O)N[C@@H](CCC(=O)O)C(=O)O)cc1
CCCCCCCCCCCCCCC
CCC(C)c1ccccc1O (stereo unspecified)
CS(=O)(=O)c1ccc([C@@H](CC2CCCC2)C(=O)Nc2cnccn2)cc1Cl
CCCCC=O

AC50, active:
O=C(CCCN1CCC(O)(c2ccc(Cl)cc2)CC1)c1ccc(F)cc1 50 µM
CCCCc1oc2ccccc2c1C(=O)c1cc(I)c(OCCN(CC)CC)c(I)c1 22.4 µM
Cc1[nH]nc2c1N=C(c1ccccc1Cl)c1cc([N+](=O)[O-])ccc1N2 3.26 µM
N=C(N)c1ccc(OCCCCCOc2ccc(C(=N)N)cc2)cc1 3.46 µM
